Laboratory results taken from PubChem BioAssay AID1159580 (chemical genetic matrix, 2015).
Among all 5,500 compounds or so, about 2,000 (36%) were called active. Inconclusive results (about 18%) are left out. Rule as the data show it: active = normalized growth mostly below about 0.91 (no sharp cut-off); inconclusive = no clear call, values can overlap the other calls; inactive = mostly above about 0.92. The list shows a part of the results.

Test: chemical genetic growth profiling, strain panel (AID 1159580);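 also: tested at 20 µM; growth read once vehicle control cultures reached saturation at 30 °C; 1 = growth at the plate median or of vehicle wells; lower values mean less growth of the strain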
Details: S. cerevisiae deletion strains, growth OD

Measured: normalized growth

COc1ccc(-c2coc3cc(OC(C)=O)cc(OC(C)=O)c3c2=O)cc1
active: locus YDR334W, strain swr1, hits give low values 0.887 | locus YDR392W, strain spt3, hits give low values 0.576 | locus YHR142W, strain chs7, hits give low values 0.874 | locus YJL129C, strain trk1, hits give low values 0.861 | locus YNL071W, strain lat1, hits give low values 0.845
inactive: locus YAL021C, strain ccr4, hits give low values 0.964 | locus YAL026C, strain drs2, hits give low values 0.949 | locus YAL030W, strain snc1, hits give low values 0.958 | locus YBL061C, strain skt5, hits give low values 0.96 | locus YBR009C, strain hhf1, hits give low values 0.958 | locus YBR023C, strain chs3, hits give low values 0.967 | locus YBR171W, strain sec66, hits give low values 0.937 | locus YBR231C, strain swc5, hits give low values 0.957 | locus YBR279W, strain paf1, hits give low values 0.984 | locus YCL011C, strain gbp2, hits give low values 0.919 | locus YCL016C, strain dcc1, hits give low values 0.925 | locus YCL061C, strain MRC1, hits give low values 0.96 | locus YCL069W, strain vba3, hits give low values 0.953 | locus YCR088W, strain abp1, hits give low values 0.968 | locus YDL005C, strain med2, hits give low values 0.961 | locus YDL040C, strain nat1, hits give low values 0.983 | locus YDR001C, strain nth1, hits give low values 0.939 | locus YDR069C, strain doa4, hits give low values 0.92 | locus YDR137W, strain rgp1, hits give low values 0.871 | locus YDR159W, strain sac3, hits give low values 0.953 | locus YDR195W, strain ref2 1.01 | locus YDR297W, strain sur2, hits give low values 0.985 | locus YDR335W, strain msn5, hits give low values 0.967 | locus YEL003W, strain gim4, hits give low values 0.977 | locus YEL037C, strain rad23, hits give low values 0.972 | locus YEL061C, strain CIN8 (second series), hits give low values 0.965 | locus YER015W, strain faa2, hits give low values 0.951 | locus YER016W, strain bim1, hits give low values 0.972 | locus YER111C, strain swi4, hits give low values 0.968 | locus YER155C, strain BEM2 (second series), hits give low values 0.878 | locus YFR010W, strain ubp6, hits give low values 0.955 | locus YGL167C, strain pmr1, hits give low values 0.965 | locus YGL173C, strain kem1, hits give low values 0.922 | locus YGL227W, strain vid30, hits give low values 0.955 | locus YGL240W, strain doc1, hits give low values 0.961 | locus YGL253W, strain hxk2, hits give low values 0.925 | locus YHR013C, strain ard1, hits give low values 0.902 | locus YHR027C, strain rpn1, hits give low values 0.951 | locus YJL092W, strain hpr5, hits give low values 0.923 | locus YJL095W, strain BCK1 (second series), hits give low values 0.963 | locus YJL115W, strain asf1, hits give low values 0.914 | locus YJL154C, strain vps35, hits give low values 0.97 | locus YJL164C, strain tpk1, hits give low values 0.935 | locus YJL166W, strain qcr8, hits give low values 0.944 | locus YJL187C, strain SWE1, hits give low values 0.961 | locus YKL160W, strain elf1, hits give low values 0.988 | locus YKR026C, strain gcn3, hits give low values 0.965 | locus YKR091W, strain srl3, hits give low values 0.958 | locus YLL001W, strain dnm1, hits give low values 0.929 | locus YLL026W, hits give low values 0.967 | locus YLL041C, strain sdh2, hits give low values 0.963 | locus YLR027C, strain aat2, hits give low values 0.936 | locus YLR221C, strain rsa3, hits give low values 0.922 | locus YLR258W, strain gsy2, hits give low values 0.964 | locus YLR262C, strain YPT6 (second series), hits give low values 0.889 | locus YLR320W, strain mms22, hits give low values 0.927 | locus YLR342W, strain FKS1, hits give low values 0.968 | locus YLR357W, strain rsc2, hits give low values 0.981 | locus YLR370C, strain arc18, hits give low values 0.954 | locus YLR384C, strain iki3, hits give low values 0.968 | locus YML120C, strain ndi1, hits give low values 0.925 | locus YMR058W, strain fet3, hits give low values 0.935 | locus YMR125W, strain sto1, hits give low values 0.914 | locus YMR129W, hits give low values 0.966 | locus YMR205C, strain PFK2, hits give low values 0.91 | locus YMR231W, strain pep5, hits give low values 0.978 | locus YNL209W, strain ssb2, hits give low values 0.963 | locus YNL248C, strain rpa49, hits give low values 0.967 | locus YNL322C, strain KRE1 (second series), hits give low values 0.923 | locus YNR049C, strain mso1, hits give low values 0.954 | locus YOR001W, strain rrp6, hits give low values 0.971 | locus YOR070C, strain gyp1, hits give low values 0.972 | locus YOR080W, strain dia2, hits give low values 0.955 | locus YOR083W, strain WHI5, hits give low values 0.976 | locus YOR106W, strain vam3, hits give low values 0.928 | locus YOR265W, strain rbl2, hits give low values 0.963 | locus YOR270C, strain vph1, hits give low values 0.834 | locus YPL051W, strain arl3, hits give low values 0.959 | locus YPL078C, strain atp4, hits give low values 0.968 | locus YPL106C, strain sse1, hits give low values 0.913 | locus YPL240C, strain hsp82, hits give low values 0.956
